# Data: PubChem BioAssay
# For part of these data: Results with a measured potency or affinity are listed apart.
# Test: polyglutamine-triggered caspase-3 activation inhibitors, cell-based (AID 1583)
# Conditions: polyglutamine-induced caspase-3 activation, cell assay; stronger effect = higher value; concentration not given here
row,SMILES,inhibition
1,C=CC[C@@H]1/C=C(\C)C[C@H](C)C[C@H](OC)[C@H]2O[C@@](O)(C(=O)C(=O)N3CCCC[C@H]3C(=O)O[C@H](/C(C)=C/[C@@H]3CC[C@@H](O)[C@H](OC)C3)[C@H](C)[C@@H](O)CC1=O)[C@H](C)C[C@@H]2OC,-0.04%
2,OC(c1cc(C(F)(F)F)nc2c(C(F)(F)F)cccc12)C1CCCCN1 (stereo not given),50.1%
3,COc1ccc(C2Sc3ccccc3N(CCN(C)C)C(=O)C2OC(C)=O)cc1 (stereo not given),5.24%

# Test: suppressors of polyQ aggregation in yeast, 75Q-TubU reporter (AID 1593)
# Conditions: Yeast 75Q polyglutamine aggregation reporter
row,SMILES,score
1,C=CC[C@@H]1/C=C(\C)C[C@H](C)C[C@H](OC)[C@H]2O[C@@](O)(C(=O)C(=O)N3CCCC[C@H]3C(=O)O[C@H](/C(C)=C/[C@@H]3CC[C@@H](O)[C@H](OC)C3)[C@H](C)[C@@H](O)CC1=O)[C@H](C)C[C@@H]2OC,-0.08
2,OC(c1cc(C(F)(F)F)nc2c(C(F)(F)F)cccc12)C1CCCCN1 (stereo not given),1.42
3,COc1ccc(C2Sc3ccccc3N(CCN(C)C)C(=O)C2OC(C)=O)cc1 (stereo not given),1.09

# Test: rescue of polyQ-huntingtin neuronal dysfunction in worms, whole organism, C. elegans mechanosensory neurons, N-terminal huntingtin (AID 1599)
# Conditions: touch response, stronger effect = higher value
row,SMILES,rescue above control
1,C=CC[C@@H]1/C=C(\C)C[C@H](C)C[C@H](OC)[C@H]2O[C@@](O)(C(=O)C(=O)N3CCCC[C@H]3C(=O)O[C@H](/C(C)=C/[C@@H]3CC[C@@H](O)[C@H](OC)C3)[C@H](C)[C@@H](O)CC1=O)[C@H](C)C[C@@H]2OC,0
2,OC(c1cc(C(F)(F)F)nc2c(C(F)(F)F)cccc12)C1CCCCN1 (stereo not given),0
3,COc1ccc(C2Sc3ccccc3N(CCN(C)C)C(=O)C2OC(C)=O)cc1 (stereo not given),-7.88

# Test: inhibitors of mitochondrial cytochrome c release, biochemical, purified mitochondria (AID 1603);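 also: mouse liver mitochondria challenged with calcium chloride; signal normalized to the plate average as 100%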
# Conditions: stronger effect = lower value
row,SMILES,cytochrome c release ratio
1,C=CC[C@@H]1/C=C(\C)C[C@H](C)C[C@H](OC)[C@H]2O[C@@](O)(C(=O)C(=O)N3CCCC[C@H]3C(=O)O[C@H](/C(C)=C/[C@@H]3CC[C@@H](O)[C@H](OC)C3)[C@H](C)[C@@H](O)CC1=O)[C@H](C)C[C@@H]2OC,2.76
2,OC(c1cc(C(F)(F)F)nc2c(C(F)(F)F)cccc12)C1CCCCN1 (stereo not given),2.44
3,COc1ccc(C2Sc3ccccc3N(CCN(C)C)C(=O)C2OC(C)=O)cc1 (stereo not given),1.1

# Test: inhibitors of polyQ protein aggregation (AID 1604)
# Conditions: polyglutamine-induced protein aggregation inhibition assay; stronger effect = higher value; concentration not given here
row,SMILES,inhibition of aggregation
1,C=CC[C@@H]1/C=C(\C)C[C@H](C)C[C@H](OC)[C@H]2O[C@@](O)(C(=O)C(=O)N3CCCC[C@H]3C(=O)O[C@H](/C(C)=C/[C@@H]3CC[C@@H](O)[C@H](OC)C3)[C@H](C)[C@@H](O)CC1=O)[C@H](C)C[C@@H]2OC,0%
2,OC(c1cc(C(F)(F)F)nc2c(C(F)(F)F)cccc12)C1CCCCN1 (stereo not given),-19.6%
3,COc1ccc(C2Sc3ccccc3N(CCN(C)C)C(=O)C2OC(C)=O)cc1 (stereo not given),45.9%
